Measured values published in PubChem BioAssay (NCATS).
“And” between values parts separate entries of the source, which are not always exact repeats. Equal entries are not always repeated. Results filed as inconclusive are left out. A number with no mark means an inactive call. The source made the active and inactive calls. The call rests on the fitted dose curve; in most records, active means well fitted cell-killing curve with a large enough effect; inconclusive means small, poorly fitted or top-dose-only effect, or effect the other way; inactive means flat fitted curve, though single readings scatter.

These compounds were tested on Tov-21-G (assay: Primary qHTS to identify gynecologic anti-cancer compounds using libraries of approved drugs and bioactive compounds (AID 1345084; further: nearly all actives have a fitted effect of over 55% in size)). Conditions: Gynecologic cancer cell panel viability, ATPlite luminescence, 48 h; series mostly up to 57.5 µM; activity change, negative = cytotoxicity: at the top concentration.
Procedure, shortened: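 In this quantitative HTS, cell killing is estimated from loss of ATP-dependent luciferase light. Cells see five compound concentrations over a 48 h exposure.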
On the % scale 0 is the no-effect control and ±100 the full control effect; potency means the concentration at half of the fitted maximal effect.

SMILES | activity change, negative = cytotoxicity | Potency
NC(Cc1c[nH]c2ccccc12)C(=O)NC(CCC(=O)O)C(=O)O (configuration not stated) | 1.11% | 
C[C@@H]1O[C@@H](O[C@H]2[C@H](OC(=O)[C@]34CCC(C)(C)C[C@H]3C3=CCC5[C@@]6(C)C[C@H](O)[C@H](O[C@@H]7O[C@H](CO)[C@@H](O[C@@H]8O[C@H](CO)[C@@H](O)[C@H](O)[C@H]8O)[C@H](O)[C@H]7O)[C@@](C)(CO)C6[C@H](O)C[C@@]5(C)[C@]3(C)C[C@H]4O)OC[C@H](O)[C@@H]2O)[C@H](O)[C@H](O)[C@H]1O[C@@H]1OC[C@@H](O)[C@H](O[C@@H]2OC[C@](O)(CO)[C@H]2O)[C@H]1O (some centres not stated) | 2.26% [at 6.55 µM] | 
CC(C)C1=CC2=CCC3[C@](C)(CCC[C@@]3(C)C(=O)O)C2CC1=O (some centres not stated) | 4.62% [at 38.5 µM] | 
CC1(C)CC[C@]2(C(=O)O[C@@H]3O[C@H](CO)[C@@H](O)[C@H](O)[C@H]3O)CC[C@]3(C)C(=CCC4[C@@]5(C)C[C@@H](O)[C@H](O)[C@@](C)(CO)C5CC[C@]43C)C2C1 (some centres not stated) | -5.99% [at 25.3 µM] | 
COc1ccc([C@H]2Cc3cccc(O)c3C(=O)O2)cc1 | 0.52% | 
C[C@@H]1CC[C@]2(C(=O)O)CC[C@]3(C)C(=CCC4[C@]5(C)C(CC[C@]43C)C(C)(C)[C@@H](O)[C@H](O)[C@@H]5O)C2[C@]1(C)O (some centres not stated) | -5.22% [at 25.3 µM] | 
CCC(=O)NS(=O)(=O)c1ccc(-c2c(-c3ccccc3)noc2C)cc1 | -1.07% | 
CC(C)(C)c1cc(CN2CCN(CC(O)c3ccc(Cl)cc3)CC2)cc(C(C)(C)C)c1O (configuration not stated) | -3.55% | 
CCOc1nc2cccc(C(=O)O)c2n1Cc1ccc(-c2ccccc2-c2noc(=O)[nH]2)cc1 | 7.07% | 
CC1(O)CCC2C(C(=O)O)=COC(OC3OC(CO)C(O)C(O)C3OC(=O)/C=C/c3ccc(O)cc3)C21 (configuration not stated) | 0.361% [at 25.3 µM] | 
COc1c2c(c(C)c3c1C(=O)OC3)O[C@@]1(C)C[C@@H](O)[C@]34O[C@](OC)(CC[C@]3(C)[C@H]1C2)OC4(C)C | -0.727% [at 25.3 µM] | 
CN1Cc2c(N)cccc2C(c2ccccc2)C1 (configuration not stated) | -4.79% | 
COC(=O)CC1(O)C(=O)Nc2ccccc21 (configuration not stated) | 5.13% | 
CC1=C2[C@@H]([C@H](C)CC[C@H]2/C=C(\C)C(=O)O)[C@H](O)C1 | -3.35% | 
C[C@]12C=CC(=O)C=C1CC[C@@H]1[C@@H]2[C@@H](O)C[C@@]2(C)[C@H]1CC[C@]2(O)C(=O)COC(=O)CCC(=O)O | -2.55% | 
O=C(/C=C/c1ccc(O)cc1)OC[C@]12O[C@H]1[C@@H](O)[C@@H]1C=CO[C@@H](O[C@@H]3O[C@H](CO)[C@@H](O)[C@H](O)[C@H]3O)[C@@H]12 | -1.86% [at 25.3 µM] | 
CC(=O)OCC(=O)O[C@@H]1[C@H]2[C@@H](OC(=O)c3ccccc3)[C@@H](C)C[C@]2(O)[C@H](OC(C)=O)C2(C)[C@H]3CC(C)(C)C(=O)[C@@H]3CC1(OC(C)=O)[C@@H]2OC(C)=O (some centres not stated) | 7.37% [at 25.3 µM] | 
CN1C(=O)c2ccccc2-n2c(nc3ccccc3c2=O)[C@@]12O[C@H]2c1ccccc1 | 4.18% [at 38.5 µM] | 
C#Cc1cnc2[nH]c(=O)n(C(CC)CC)c2n1 | 0.633% | 

SMILES | activity change, negative = cytotoxicity | Potency
CCNC(=O)[C@H]1O[C@H](n2cnc3c(NCC(c4ccccc4)c4ccccc4)nc(C(=O)NCCNC(=O)NC4CCN(c5ccccn5)CC4)nc32)[C@H](O)[C@@H]1O | -3.59% | 
C=C[C@H]1[C@H](O[C@@H]2O[C@H](CO)[C@@H](O)[C@H](O)[C@H]2O)OC=C2C(=O)OCC[C@]21O | 7.19% [at 38.5 µM] | 
Nc1c(Br)cc(Br)cc1CNC1CCC(O)CC1 (configuration not stated) | -0.304% | 
CCC(C)/C=C(C)/C=C/C1=CC2=C(Cl)C(=O)C(C)(OC(C)=O)C(=O)C2=CN1C1CCCCN(C(CCC(N)=O)C(=O)O)C1=O (configuration not stated) | 4.22% [at 25.3 µM] | 
CCC[C@@H]1C[C@@H](C(=O)N[C@@H]([C@H]2O[C@H](SC)[C@H](OP(=O)(O)O)[C@@H](O)[C@H]2O)[C@H](C)Cl)N(C)C1 | 5.97% [at 25.3 µM] | 
COc1cc([C@H]2OC[C@@H]3[C@@H](c4ccc(O[C@@H]5O[C@H](CO)[C@@H](O)[C@H](O)[C@H]5O)c(OC)c4)OC[C@]23O)ccc1O | 1.97% [at 25.3 µM] | 
COCCN(C)Cc1ccc2nc3sc(C(=O)N(C)C4CCCCC4)cn3c2c1 | 5.35% | 
CCC(=O)O[C@]1(C(=O)CCl)[C@@H](C)C[C@H]2[C@@H]3C[C@H](F)C4=CC(=O)C=C[C@]4(C)[C@@]3(F)[C@@H](O)C[C@@]21C | 6.16% | 
CC(C)CC(=O)n1cc(C(N)=O)c(=O)cc1C(O)c1ccccc1 (configuration not stated) | 8.75% [at 38.5 µM] | 
CC1(C)CC[C@]2(C(=O)O[C@@H]3O[C@H](CO)[C@@H](O)[C@H](O)[C@H]3O)CC[C@]3(C)C(=CCC4[C@@]5(C)C[C@@H](O)[C@H](O)C(CO)(CO)C5CC[C@]43C)C2[C@@H]1O (some centres not stated) | 11.2% [at 25.3 µM] | 
OC[C@H]1O[C@@H](OC(CCCCc2ccc(O)cc2)CCc2ccc(O)cc2)[C@H](O[C@@H]2OC[C@](O)(CO)[C@H]2O)[C@@H](O)[C@@H]1O (some centres not stated) | -0.555% [at 25.3 µM] | 
CC[C@H]1OC(=O)C[C@@H](O)[C@H](C)[C@@H](O[C@@H]2O[C@H](C)[C@@H](O)[C@H](N(C)C)[C@H]2O)[C@@H](CCN2C[C@H](C)C[C@H](C)C2)C[C@@H](C)C(=O)/C=C/C(C)=C/[C@@H]1CO[C@@H]1O[C@H](C)[C@@H](O)[C@@H](OC)[C@H]1OC | -0.32% | 
C[C@@H]1C[C@H]2[C@@H]3CCC4=CC(=O)C=C[C@]4(C)[C@@]3(F)[C@@H](O)C[C@]2(C)[C@@]1(O)C(=O)COP(=O)(O)O | 11.5% | 
CC(=O)OC(C)OC(=O)C(C)c1ccc(-c2ccccc2)c(F)c1 (configuration not stated) | -2.3% | 
CCC(C)/C=C(C)/C=C/C1=CC2=C(Cl)C(=O)C(C)(OC(C)=O)C(=O)C2=CN1CCCC(=O)O (configuration not stated) | 3.28% [at 25.3 µM] | 
NS(=O)(=O)OC[C@@H]1C[C@@H](n2ccc3c(N[C@H]4CCc5ccccc54)ncnc32)C[C@@H]1O |  | 501 nM (active) and 398 nM (active)
CC(C)CC1(C(=O)OCc2ccc(O[C@@H]3O[C@H](CO)[C@@H](O)[C@H](O)[C@H]3O)cc2)CC(=O)OC(C(=O)O)CC(=O)OCC2OC(O1)C(OC(=O)/C=C/c1ccc(O)cc1)C(O)C2O (some centres not stated) | -1.82% [at 11.6 µM] | 
OC[C@H]1O[C@@H](OCCc2ccc(O)cc2)[C@H](O)[C@@H](O)[C@@H]1O | -0.333% | 
